The results in this text go back to PubChem BioAssay AID1053124 (Broad Institute, 2014).

Measured potencies and affinities stand elsewhere. The source made the active and inactive calls.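 Rule for the calls: active = cell killing whose fitted half-effect concentration is at most twice the top valid dose tested; inconclusive = flat curve with 30 to 70% killing, or a poor fit; inactive = effect in the rising direction, plus the rest.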

The experiment can be described thus: viability loss in A549 lung cells – cell-based, ATP luminescence, cherry-pick, set 2, cytotoxicity control, dose response (AID 1053124).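 Note: 0% = neutral control wells and -100% = mitoxantrone 10 µM positive control.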 The conditions noted are these: ATP luminescence (CellTiter-Glo), 72 h; series mostly up to 26 µM; activity change, negative = cytotoxicity: at the top concentration.
Regarding `CC(C)CCN1C(=O)c2cccc3c(N)ccc(c23)C1=O`, the “activity change, negative = cytotoxicity” value is 5.3% (inactive).

For the molecule `CCCn1c(=N)c(S(=O)(=O)c2ccccc2)cc2c(=O)n3ccccc3nc21`, the “activity change, negative = cytotoxicity” value is -7.19% (inactive).

Turning to `CCN(CC)CCN1C2=C(C(=O)CC(C)(C)C2)C(c2cccc(F)c2)C2=C1CC(C)(C)CC2=O`, the “activity change, negative = cytotoxicity” value is -12.3% (inactive).

As for `CCN(CC)CCNC(=O)c1sc2nc(-c3ccccc3)cn2c1C`, the “activity change, negative = cytotoxicity” value is -4.09% (inactive).

For the molecule `S=C(NCC1CCCO1)N1CCN(Cc2ccccc2Cl)CC1` (stereo not given), the “activity change, negative = cytotoxicity” value was -0.535% (inactive).

As to `Cc1cc(-n2c(=O)c(C#N)cc3c(=O)n4cccc(C)c4nc32)no1`, the “activity change, negative = cytotoxicity” value is -6.24% (inactive).

Take `O=C(NCc1nnnn1-c1ccc(Cl)cc1)C1CC(=O)N(c2ccc(F)cc2)C1` (stereo not given): the “activity change, negative = cytotoxicity” value was -5.9% (inactive).

As to `Cc1cccn2c(=O)c3cc(C(=O)NCc4ccc(F)cc4)c(=N)n(CCCN4CCOCC4)c3nc12`, the “activity change, negative = cytotoxicity” value was -12% (inactive).

In the case of `CCOC(=O)c1c(C)n(C)c2ccc(OCC(O)CN3CCC(C)CC3)cc12` (stereo not given), the “activity change, negative = cytotoxicity” value is -10.9% (inactive).

In the case of `CCOCCCNC(=S)N1CCCN(c2nc3cc(C)c(C)cc3cc2C#N)CC1`, the “activity change, negative = cytotoxicity” value was -12.1% (inactive).

For the molecule `CC(C)c1ccc(/C=C2\Oc3c(ccc(O)c3CN3CCN(C)CC3)C2=O)cc1`, the “activity change, negative = cytotoxicity” value is -2.02% (inactive).

On to `COc1ccc(CCNC(=O)CSc2cn(Cc3cccc(C)c3)c3ccccc23)cc1OC`, for which the “activity change, negative = cytotoxicity” value is -20.8% (inactive).

`CCc1ccccc1S(=O)(=O)Cc1ccc(C(=O)N2CCN(c3ccccc3OC)CC2)o1`: the “activity change, negative = cytotoxicity” value is -6.17% (inactive).

As for `COc1ccccc1/C=N/Nc1nc(C)cc(=O)[nH]1`, the “activity change, negative = cytotoxicity” value was -3.73% (inactive).

Turning to `CC/C(C)=N\Nc1nc(-c2cc3cc(OC)ccc3oc2=O)cs1`, the “activity change, negative = cytotoxicity” value is -4.33% (inactive).

For `O=C(C1=NN(c2ccccc2)C2C(=O)N(c3ccccc3)C(=O)C12)c1ccccc1` (stereo not given), the “activity change, negative = cytotoxicity” value is 7.8% (inactive).

As to `COCc1cc(C)nc(SCC(=O)Oc2ccc(Cl)cc2)c1C#N`, the “activity change, negative = cytotoxicity” value is -8.18% (inactive).

For the molecule `Cc1c(O)ccc2cc(S(=O)(=O)c3ccccc3)c(=O)oc12`, the “activity change, negative = cytotoxicity” value was -11.6% (inactive).

`CCOc1ccc2nc(NCCCNS(=O)(=O)c3ccc(F)cc3)c(C#N)cc2c1`: the “activity change, negative = cytotoxicity” value is 7.23% (inactive).

With `CCOC(=O)c1oc2c(CN3CCN(CCO)CC3)c(O)c(CC)cc2c(=O)c1-c1nc2ccccc2s1`, the “activity change, negative = cytotoxicity” value is -9.72% (inactive).

Regarding `CCOC(=O)c1cc2c(=O)n3ccccc3nc2n(CCCOC)c1=NC(=O)c1ccncc1`, the “activity change, negative = cytotoxicity” value is -2.23% (inactive).

In the case of `COc1ccccc1NS(=O)(=O)c1cc(NC(=O)CCNC(C)=O)ccc1C`, the “activity change, negative = cytotoxicity” value is 0.216% (inactive).

Take `COc1ccc(C2C(C#N)=C(N)Oc3cc(O)ccc32)cc1Cl` (stereo not given): the “activity change, negative = cytotoxicity” value is -5.72% (inactive).

Turning to `Cc1cccn2c(=O)c(/C=C(\C#N)C(=O)NC3CCS(=O)(=O)C3)c(N3CCC(C(N)=O)CC3)nc12` (stereo not given), the “activity change, negative = cytotoxicity” value was -3.85% (inactive).

With `CCC(=O)N1C(C(=O)NCc2ccc(OC)cc2)CSC1c1ccc(OC)cc1` (stereo not given), the “activity change, negative = cytotoxicity” value is -4.91% (inactive).

As for `O=C1CCc2cc(S(=O)(=O)NC(Cc3ccccc3)C(=O)NCCC3=CCCCC3)ccc2N1` (stereo not given), the “activity change, negative = cytotoxicity” value is 8.84% (inactive).

`COc1ccccc1C1C2=C(CC(C)(C)CC2=O)N(CC(=O)O)C2=C1C(=O)CC(C)(C)C2`: the “activity change, negative = cytotoxicity” value is -3.25% (inactive).

With `COc1c(Cl)cc(-c2noc(C)c2C(=O)NCc2ccc3c(c2)OCO3)cc1Cl`, the “activity change, negative = cytotoxicity” value is 0.255% (inactive).

With `Cc1cc(OC(=O)c2ccccc2Cl)ccc1N1C(=O)CCC1=O`, the “activity change, negative = cytotoxicity” value was -0.659% (inactive).

Regarding `COCCCn1c(=N)c(C(=O)NC2CCCCC2)cc2c(=O)n3ccccc3nc21`, the “activity change, negative = cytotoxicity” value is -12% (inactive).

On to `C=CCc1c(O)c(CC)cc2c(C)cc(=O)oc12`, for which the “activity change, negative = cytotoxicity” value is -7.59% (inactive).

With `N=c1oc2cc(O)ccc2cc1C(=O)Nc1nc2ccccc2s1`, the “activity change, negative = cytotoxicity” value is -10.5% (inactive).

For `Cc1ccc(-c2nc3ccsc3c(=O)[nH]2)cc1`, the “activity change, negative = cytotoxicity” value was -7.83% (inactive).

Regarding `Cc1ccc(C(=O)OCC(=O)Nc2c(C)nn(-c3ccccc3)c2C)c(O)c1`, the “activity change, negative = cytotoxicity” value was -3.16% (inactive).

In the case of `CCC(C)n1c(=N)c(C#N)cc2c(=O)n3cccc(C)c3nc21` (stereo not given), the “activity change, negative = cytotoxicity” value is -3.92% (inactive).

Take `Cc1ccc2nc3c(cc(S(=O)(=O)c4ccccc4)c(=N)n3Cc3ccco3)c(=O)n2c1`: the “activity change, negative = cytotoxicity” value is -7.72% (inactive).

For the molecule `CCOC(=O)c1cc2c(=O)n3cccc(C)c3nc2n(CC(C)C)c1=NC(=O)c1ccco1`, the “activity change, negative = cytotoxicity” value was -14.7% (inactive).

As for `CN(C)/C=C/C(=O)c1c(F)cccc1F`, the “activity change, negative = cytotoxicity” value is 0.6% (inactive).

Turning to `Cc1ccc(NC(=O)Nc2ccnc(-c3cccnc3)n2)cc1`, the “activity change, negative = cytotoxicity” value was -21.1% (inactive).

For `Cc1ccc2[nH]c3ccccc3c(=O)c2c1`, the “activity change, negative = cytotoxicity” value was -6.97% (inactive).
